The source of these data is publication PMC12820563, “FoxP3 forms a head-to-head dimer in vivo and stabilizes its multimerization on adjacent microsatellites”.

Over roughly 16,000 sequences, “rpm ratio (pull-down/input)” has its median near 0.5; the highest 2% begin near 5.5. Many of the other results were omitted from the sample, so the highest values are more common in it than they were.

In this experiment the target is T1, MBP-FoxP3dN (Mus musculus, UniProt Q99JB6 188-423).
T1 sequence: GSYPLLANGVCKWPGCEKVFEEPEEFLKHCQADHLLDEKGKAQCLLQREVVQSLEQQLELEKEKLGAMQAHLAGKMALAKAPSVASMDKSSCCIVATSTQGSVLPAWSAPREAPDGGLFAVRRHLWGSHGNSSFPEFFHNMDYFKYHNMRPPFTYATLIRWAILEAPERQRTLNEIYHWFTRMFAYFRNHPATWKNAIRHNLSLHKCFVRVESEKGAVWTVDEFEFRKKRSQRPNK
Kind of experiment: PD-seq (MBP pull-down with sequencing); 20 mM Tris-HCl pH 7.5, 100 mM NaCl, 1.5 mM MgCl2, 0.4 uM protein, 0.1 uM dsDNA library, 30 min, room temperature, amylose pull-down; high values mean tight binding. The following applies: protein: recombinant; tags: His6-MBP; chain copies: 2; dsDNA, one strand shown. The method in brief:
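A degenerate double-stranded DNA library, filled in with Klenow, was added at 0.1 µM to 0.4 µM His6-MBP-tagged mouse FoxP3 or FoxP1 fragment lacking the N-terminus, expressed in E. coli. Incubation lasted 30 min at room temperature in Tris pH 7.5 buffer with NaCl and MgCl2, after which complexes were collected on amylose resin, washed three times, digested with proteinase K to free the DNA, barcoded by PCR and sequenced by Illumina. Binding is the pooled-replicate reads-per-million enrichment of pull-down over input.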
On to “GATGATTGTTCTCCCAGCTGATGAATTCTATAGGTCGAGTAAACAAATTTTCCTAATCTTTCTGTTCAAGCGCCATCTAC”, for which the binding signal was 0.372 RPM ratio (pull-down/input).

As for “GATGATTGTTCTCCCAGCTGATGAATTCCATAGATCGAGTAAACAAATTTTCCTAATCTTTCTGTTCAAGCGCCATCTAC”, the binding signal was 0.239 RPM ratio (pull-down/input).

Regarding “GATGATTGTTCTCCCAGCTGATGAATTCTTTCCCTCGAGTAAACAAATTTTCCTAATCTTTCTGTTCAAGCGCCATCTAC”, the binding signal was 0.206 RPM ratio (pull-down/input).

Consider “GATGATTGTTCTCCCAGCTGATGAATTTCGTGAATCGAGTAAACAAATTTTCCTAATCTTTCTGTTCAAGCGCCATCTAC”, for which the binding signal is 0.281 RPM ratio (pull-down/input).

“GATGATTGTTCTCCCAGCTGATGAATTCGAGTTTTCGAGTAAACAAATTTTCCTAATCTTTCTGTTCAAGCGCCATCTAC”: the binding signal was 0.651 RPM ratio (pull-down/input).

On to “GATGATTGTTCTCCCAGCTGATGAATTCTTCTCATCGAGTAAACAAATTTTCCTAATCTTTCTGTTCAAGCGCCATCTAC”, for which the binding signal is 0.242 RPM ratio (pull-down/input).

In the case of “GATGATTGTTCTCCCAGCTGATGAATTCACGCATTCGAGTAAACAAATTTTCCTAATCTTTCTGTTCAAGCGCCATCTAC”, the binding signal is 5.67 RPM ratio (pull-down/input).

As to “GATGATTGTTCTCCCAGCTGATGAATTATGACACTCGAGTAAACAAATTTTCCTAATCTTTCTGTTCAAGCGCCATCTAC”, the binding signal is 2.61 RPM ratio (pull-down/input).

As to “GATGATTGTTCTCCCAGCTGATGAATTGGATCCGTCGAGTAAACAAATTTTCCTAATCTTTCTGTTCAAGCGCCATCTAC”, the binding signal is 0.219 RPM ratio (pull-down/input).

As for “GATGATTGTTCTCCCAGCTGATGAATTTGTCACTTCGAGTAAACAAATTTTCCTAATCTTTCTGTTCAAGCGCCATCTAC”, the binding signal was 5.39 RPM ratio (pull-down/input).

For “GATGATTGTTCTCCCAGCTGATGAATTTAAAGACTCGAGTAAACAAATTTTCCTAATCTTTCTGTTCAAGCGCCATCTAC”, the binding signal is 0.245 RPM ratio (pull-down/input).

“GATGATTGTTCTCCCAGCTGATGAATTTGTGTGGTCGAGTAAACAAATTTTCCTAATCTTTCTGTTCAAGCGCCATCTAC”: the binding signal is 5.5 RPM ratio (pull-down/input).

Consider “GATGATTGTTCTCCCAGCTGATGAATTTCTAATCTCGAGTAAACAAATTTTCCTAATCTTTCTGTTCAAGCGCCATCTAC”, for which the binding signal was 0.288 RPM ratio (pull-down/input).

As to “GATGATTGTTCTCCCAGCTGATGAATTGAGGCCGTCGAGTAAACAAATTTTCCTAATCTTTCTGTTCAAGCGCCATCTAC”, the binding signal is 0.905 RPM ratio (pull-down/input).

Take “GATGATTGTTCTCCCAGCTGATGAATTGGAGTACTCGAGTAAACAAATTTTCCTAATCTTTCTGTTCAAGCGCCATCTAC”: the binding signal was 0.523 RPM ratio (pull-down/input).

Take “GATGATTGTTCTCCCAGCTGATGAATTATTTATGTCGAGTAAACAAATTTTCCTAATCTTTCTGTTCAAGCGCCATCTAC”: the binding signal is 2.12 RPM ratio (pull-down/input).

“GATGATTGTTCTCCCAGCTGATGAATTGTTACGATCGAGTAAACAAATTTTCCTAATCTTTCTGTTCAAGCGCCATCTAC”: the binding signal was 0.792 RPM ratio (pull-down/input).

For “GATGATTGTTCTCCCAGCTGATGAATTTGGCATCTCGAGTAAACAAATTTTCCTAATCTTTCTGTTCAAGCGCCATCTAC”, the binding signal is 6.36 RPM ratio (pull-down/input).

With “GATGATTGTTCTCCCAGCTGATGAATTCCGTGCCTCGAGTAAACAAATTTTCCTAATCTTTCTGTTCAAGCGCCATCTAC”, the binding signal was 0.796 RPM ratio (pull-down/input).

As for “GATGATTGTTCTCCCAGCTGATGAATTCAGACATTCGAGTAAACAAATTTTCCTAATCTTTCTGTTCAAGCGCCATCTAC”, the binding signal was 0.869 RPM ratio (pull-down/input).

On to “GATGATTGTTCTCCCAGCTGATGAATTACTATCGTCGAGTAAACAAATTTTCCTAATCTTTCTGTTCAAGCGCCATCTAC”, for which the binding signal is 0.509 RPM ratio (pull-down/input).

Turning to “GATGATTGTTCTCCCAGCTGATGAATTCTTTTTATCGAGTAAACAAATTTTCCTAATCTTTCTGTTCAAGCGCCATCTAC”, the binding signal was 0.332 RPM ratio (pull-down/input).

Turning to “GATGATTGTTCTCCCAGCTGATGAATTCGCATTGTCGAGTAAACAAATTTTCCTAATCTTTCTGTTCAAGCGCCATCTAC”, the binding signal is 3.91 RPM ratio (pull-down/input).

Turning to “GATGATTGTTCTCCCAGCTGATGAATTCTTTGTGTCGAGTAAACAAATTTTCCTAATCTTTCTGTTCAAGCGCCATCTAC”, the binding signal was 0.573 RPM ratio (pull-down/input).

As to “GATGATTGTTCTCCCAGCTGATGAATTATGTTTTTCGAGTAAACAAATTTTCCTAATCTTTCTGTTCAAGCGCCATCTAC”, the binding signal was 6.33 RPM ratio (pull-down/input).

In the case of “GATGATTGTTCTCCCAGCTGATGAATTTCTGCTGTCGAGTAAACAAATTTTCCTAATCTTTCTGTTCAAGCGCCATCTAC”, the binding signal is 0.378 RPM ratio (pull-down/input).

With “GATGATTGTTCTCCCAGCTGATGAATTTTTTATTTCGAGTAAACAAATTTTCCTAATCTTTCTGTTCAAGCGCCATCTAC”, the binding signal is 0.301 RPM ratio (pull-down/input).

“GATGATTGTTCTCCCAGCTGATGAATTTGTCGGTTCGAGTAAACAAATTTTCCTAATCTTTCTGTTCAAGCGCCATCTAC”: the binding signal is 3.1 RPM ratio (pull-down/input).

Consider “GATGATTGTTCTCCCAGCTGATGAATTTGTTAGGTCGAGTAAACAAATTTTCCTAATCTTTCTGTTCAAGCGCCATCTAC”, for which the binding signal is 5.73 RPM ratio (pull-down/input).

Consider “GATGATTGTTCTCCCAGCTGATGAATTTGCTTCTTCGAGTAAACAAATTTTCCTAATCTTTCTGTTCAAGCGCCATCTAC”, for which the binding signal was 2.97 RPM ratio (pull-down/input).

In the case of “GATGATTGTTCTCCCAGCTGATGAATTTCTCGTCTCGAGTAAACAAATTTTCCTAATCTTTCTGTTCAAGCGCCATCTAC”, the binding signal was 0.277 RPM ratio (pull-down/input).

Consider “GATGATTGTTCTCCCAGCTGATGAATTGGTGGCTTCGAGTAAACAAATTTTCCTAATCTTTCTGTTCAAGCGCCATCTAC”, for which the binding signal is 0.748 RPM ratio (pull-down/input).

On to “GATGATTGTTCTCCCAGCTGATGAATTTACTTTCTCGAGTAAACAAATTTTCCTAATCTTTCTGTTCAAGCGCCATCTAC”, for which the binding signal is 1.32 RPM ratio (pull-down/input).

Consider “GATGATTGTTCTCCCAGCTGATGAATTCAACTGATCGAGTAAACAAATTTTCCTAATCTTTCTGTTCAAGCGCCATCTAC”, for which the binding signal is 0.332 RPM ratio (pull-down/input).

Regarding “GATGATTGTTCTCCCAGCTGATGAATTGGTCCACTCGAGTAAACAAATTTTCCTAATCTTTCTGTTCAAGCGCCATCTAC”, the binding signal is 0.387 RPM ratio (pull-down/input).

With “GATGATTGTTCTCCCAGCTGATGAATTGTATCGGTCGAGTAAACAAATTTTCCTAATCTTTCTGTTCAAGCGCCATCTAC”, the binding signal was 0.882 RPM ratio (pull-down/input).

In the case of “GATGATTGTTCTCCCAGCTGATGAATTCTGCGGCTCGAGTAAACAAATTTTCCTAATCTTTCTGTTCAAGCGCCATCTAC”, the binding signal was 1.01 RPM ratio (pull-down/input).

Consider “GATGATTGTTCTCCCAGCTGATGAATTAGTTGTGTCGAGTAAACAAATTTTCCTAATCTTTCTGTTCAAGCGCCATCTAC”, for which the binding signal was 6.21 RPM ratio (pull-down/input).

“GATGATTGTTCTCCCAGCTGATGAATTTAGCCTCTCGAGTAAACAAATTTTCCTAATCTTTCTGTTCAAGCGCCATCTAC”: the binding signal is 5.79 RPM ratio (pull-down/input).

Take “GATGATTGTTCTCCCAGCTGATGAATTGGCCCTCTCGAGTAAACAAATTTTCCTAATCTTTCTGTTCAAGCGCCATCTAC”: the binding signal was 0.358 RPM ratio (pull-down/input).

Regarding “GATGATTGTTCTCCCAGCTGATGAATTGTGTATGTCGAGTAAACAAATTTTCCTAATCTTTCTGTTCAAGCGCCATCTAC”, the binding signal was 5.84 RPM ratio (pull-down/input).

For the sequence “GATGATTGTTCTCCCAGCTGATGAATTTAGTATATCGAGTAAACAAATTTTCCTAATCTTTCTGTTCAAGCGCCATCTAC”, the binding signal is 2.93 RPM ratio (pull-down/input).

For the sequence “GATGATTGTTCTCCCAGCTGATGAATTCGTCCGTTCGAGTAAACAAATTTTCCTAATCTTTCTGTTCAAGCGCCATCTAC”, the binding signal is 0.459 RPM ratio (pull-down/input).

“GATGATTGTTCTCCCAGCTGATGAATTTTGCATCTCGAGTAAACAAATTTTCCTAATCTTTCTGTTCAAGCGCCATCTAC”: the binding signal is 7.18 RPM ratio (pull-down/input).

Regarding “GATGATTGTTCTCCCAGCTGATGAATTAGAGATCTCGAGTAAACAAATTTTCCTAATCTTTCTGTTCAAGCGCCATCTAC”, the binding signal was 0.32 RPM ratio (pull-down/input).

On to “GATGATTGTTCTCCCAGCTGATGAATTTTACTCATCGAGTAAACAAATTTTCCTAATCTTTCTGTTCAAGCGCCATCTAC”, for which the binding signal is 0.402 RPM ratio (pull-down/input).

Consider “GATGATTGTTCTCCCAGCTGATGAATTGTGTTTGTCGAGTAAACAAATTTTCCTAATCTTTCTGTTCAAGCGCCATCTAC”, for which the binding signal was 8.45 RPM ratio (pull-down/input).

Regarding “GATGATTGTTCTCCCAGCTGATGAATTGGTCTCTTCGAGTAAACAAATTTTCCTAATCTTTCTGTTCAAGCGCCATCTAC”, the binding signal is 0.388 RPM ratio (pull-down/input).
